This passage reports inhibition results from PubChem BioAssay AID488890 (Southern Research Specialized Biocontainment Screening …, 2010).

Among all 320,000 compounds or so, about 1,300 (0.41%) were called active. Roughly 3% stayed inconclusive and do not appear here. How the calls were made is not given here. Not all results are given here. Measured potencies and affinities stand elsewhere.

This assay is described as follows: growth inhibition of non-replicating M. tuberculosis (AID 488890).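 Further: plate controls were DMSO cells for no effect and high antibiotic wells for full effect.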 As to conditions: Mycobacterium tuberculosis non-replicating, at 25 µM, stronger effect = higher value.
Turning to `COc1ccc(N(CC(=O)Nc2ccc(F)c(Cl)c2)S(=O)(=O)c2c(C)noc2C)cc1`, the inhibition came to 19.1%.

Take `CCc1noc(C)c1C(=O)OC(C)C(=O)c1c(C)[nH]c2ccccc12` (stereo not drawn): the inhibition is 26.3%.

On to `Cc1cnc(C(=O)OC(C)C(=O)c2c(C)[nH]c3ccccc23)cn1` (stereo not drawn), for which the inhibition was 12.1%.

Take `CCN(CC)C(=O)CSc1nnc(-c2ccco2)o1`: the inhibition was determined as 18.1%.

Turning to `CCCOc1ccc(C(=O)CCNc2cccc(Cl)c2)cc1`, the inhibition is 74.8%.

On to `O=C1NC(=O)N(Cc2ccco2)C(=O)/C1=C/c1cccn1CCOc1ccccc1Cl`, for which the inhibition was 62.6%.

In the case of `Cc1cccc(OCCn2cccc2/C=C2/C(=O)NC(=O)N(Cc3ccco3)C2=O)c1`, the inhibition was determined as 49.4%.

On to `O=C(NCCCOc1cccc(CN2CCCCC2)c1)c1ccc(Cl)c(Cl)c1`, for which the inhibition came out at 56.6%.

With `COc1cccc(Nc2nc(C)cc(C)c2C(N)=O)c1`, the inhibition is -12.4%.

Regarding `COc1ccc2cc(CN(Cc3cccs3)Cc3nnnn3Cc3ccccc3)c(=O)[nH]c2c1`, the inhibition worked out at 27.5%.

For the compound `Cc1[nH]n(-c2ccccc2)c(=O)c1C(=O)c1ccc([N+](=O)[O-])cc1`, the inhibition was determined as 16.4%.

For the compound `Cc1[nH]n(-c2ccccc2)c(=O)c1C(=O)c1cccc(F)c1`, the inhibition was 69%.

With `Cc1cccc[n+]1CC(=O)/C=C1\N(C)c2ccccc2C1(C)C`, the inhibition was -1.75%.

Consider `COc1ccc(CN2CCC(n3nccc3NC(=O)C3CC3)CC2)c(OC)c1OC`, for which the inhibition is -1.17%.

As for `O=S(=O)(NCCN1CCOCC1)c1cc(Cl)ccc1Cl`, the inhibition was determined as 10.9%.

For `CC(C)(C)c1cc(C(=O)N/N=C/c2ccc(-c3ccccc3[N+](=O)[O-])o2)n[nH]1`, the inhibition worked out at 26.9%.

With `Cc1cc(C(=O)N/N=C/c2ccc(C)s2)n[nH]1`, the inhibition worked out at 4.06%.

`Cc1ccsc1/C=N\NC(=O)c1cc(C(C)(C)C)[nH]n1`: the inhibition turned out to be 12.6%.

As for `Cc1cc(C(=O)N/N=C/c2cccc([N+](=O)[O-])c2O)n[nH]1`, the inhibition turned out to be 14.7%.

As to `Cc1c(C(=O)OCC[N+]2(C)CCCCC2)oc2ccccc12`, the inhibition is -0.02%.

With `O=C(NCC(c1cccs1)N1CCOCC1)c1cccc([N+](=O)[O-])c1` (stereo not drawn), the inhibition is 3.78%.

As for `O=C(NCC(c1cccs1)N1CCOCC1)c1ccc([N+](=O)[O-])cc1` (stereo not drawn), the inhibition is -4.42%.

Turning to `CCOCCCN(C(=O)c1snc(C(N)=O)c1N)C(C(=O)NC1CCCC1)c1ccc(O)cc1` (stereo not drawn), the inhibition came out at 12.3%.

Turning to `O=C(C1=COCCO1)N(Cc1nnc(-c2ccccc2Cl)o1)C1CC1`, the inhibition turned out to be 2.01%.

In the case of `O=C(c1ccc(Cl)s1)N(Cc1nnc(-c2ccccc2Cl)o1)C1CC1`, the inhibition came out at 31.8%.

Turning to `CCCN(Cc1nnc(-c2ccccc2Cl)o1)C(=O)c1cc2ccccc2o1`, the inhibition worked out at 30.8%.

As to `CCCN(Cc1nnc(-c2ccccc2Cl)o1)C(=O)c1oc2ccccc2c1C`, the inhibition was -13.1%.

For the compound `COc1ccc(S(=O)(=O)N2CCOC23CCN(S(=O)(=O)c2cc(C)ccc2OC)CC3)cc1`, the inhibition was 5.02%.

As a reminder, the inhibition is the drop in the measured response relative to a control, in per cent.
